In the library only some 2.4% were active in any assay of this set; here they are far more common.
D2 ag-1 = activates the human D2 dopamine receptor. P14416. HEK293 T-REx D2 cells, calcium flux agonist mode. activation, % at 2 µM. 340,000 tested, 0.53% active. AID 485358;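 active = activation over 3 SD above normal in the single-dose calcium agonist read, cut at about 30% in these data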
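HEK293 Trex D2 cells, tetracycline-induced, o/n 30 C 5% CO2; no-wash Ca dye, RT 30–90 min; 10-cycle baseline, 23 nl cpd added, kinetic Ca read 180 s; agonist hits = positive Ca response.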
D2 antag = antagonizes the human D2 dopamine receptor; P14416; HEK293 TREx D2 cells, calcium flux, dopamine EC80; inhibition, % at 10 µM; 340,000 tested, 2% active; AID 485344; in the data active = inhibition above about 30%; inactive = below that, where a call was filed
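Measurement of antagonist activity uses fluorescent calcium dye in inducible HEK293 T-REx D2 cells: 10 s baseline, compound addition with 180 s read, EC80 dopamine addition with a further 180 s read.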
D2 PAM-1 = positively modulates the human D2 dopamine receptor allosterically; P14416; potentiation, % at 10 µM; HEK293 T-REx D2, calcium flux, EC20 dopamine potentiation; 340,000 tested, 0.34% active;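 active = potentiation over 3 SD above the plate norm, cut at about 30% in these data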
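Cells plated with tetracycline inducer and held overnight at 30 C; calcium dye loaded 30–90 min at room temperature; baseline taken, compound added and read 180 s; EC20 dopamine then added and read 180 s.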
D2 ag-2 = agonists of human D2 dopamine receptor (beta-arrestin); P14416; DiscoveRx PathHunter D2 beta-arrestin, luminescence, 90 min; 100% = 57 uM dopamine signal; activation, % (concentration not given with the values); 360,000 tested, 0.084% active; in the data active = activation above about 40%; inconclusive = between about 15% and that limit
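Agonist mode: compounds alone added to overnight-plated D2 PathHunter cells for 90 min at 37 C, with 57 uM final dopamine (EC100) defining full response. Beta-arrestin recruitment detected by chemiluminescent reagent, read after 1 h at ambient temperature.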
D2 PAM-2 = human D2 receptor positive allosteric modulation | P14416 | DiscoveRx D2 beta-arrestin cells, luminescence, 90 min; 100% = 57 uM dopamine signal | potentiation, % (no concentration beside the values) | 360,000 tested, 0.23% active | AID 624464; in the data active = potentiation above about 50%; inconclusive = mostly about 30% to 49%
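PathHunter beta-arrestin assay in DiscoveRx D2 cells. Compounds were added with an EC20 of dopamine (50 nM final) for 90 min at 37 deg C. Luminescence was read 1 h after detection reagent, with 57 uM dopamine as the EC100 control.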
D3 ag = D3 receptor agonism confirmed, beta-arrestin readout; shares compounds with D2 ag-1; DiscoveRx D3 beta-arrestin cells, luminescence, 90 min; Potency, µM (doses to about 76.9 µM), most hits filed as activators; 2,300 tested, 4% active; note: nearly all actives have a fitted effect of over 70% in size
Target sequence (P35462 whole entry, looked up): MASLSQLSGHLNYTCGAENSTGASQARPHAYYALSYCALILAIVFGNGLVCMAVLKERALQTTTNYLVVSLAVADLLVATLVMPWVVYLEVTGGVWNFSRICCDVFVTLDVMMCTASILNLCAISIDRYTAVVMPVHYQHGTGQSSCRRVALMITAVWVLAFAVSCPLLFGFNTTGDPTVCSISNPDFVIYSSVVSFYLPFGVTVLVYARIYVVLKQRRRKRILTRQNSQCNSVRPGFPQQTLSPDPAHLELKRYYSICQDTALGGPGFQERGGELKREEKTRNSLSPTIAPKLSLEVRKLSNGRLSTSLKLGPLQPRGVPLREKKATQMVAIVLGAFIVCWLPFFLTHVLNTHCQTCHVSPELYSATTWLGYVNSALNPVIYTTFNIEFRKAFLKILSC
D2 ag-3 = activates human D2 dopamine receptor in D3 counterscreen | 2,300 tested, 5.9% active | Potency, µM (top dose mostly 76.9 µM), usual class: activators | DiscoveRx PathHunter D2 beta-arrestin, luminescence, 90 min; response scale: percent relative to full dopamine signal | shares compounds with D2 ag-1 | AID 720507; note: nearly all actives have a fitted effect of over 70% in size
Of the large screens only hits and unclear results are named; the others gave an inactive call (follow-up assays come after a bar, where shown). Unless noted, calls come from the whole dose curve; as a rule, active = well fitted activation curve with a large enough effect; inconclusive = small, poorly fitted or top-dose-only effect; inactive = flat fitted curve, though single readings scatter.

O=C(/C=C\c1ccc(-c2ccccc2)o1)c1ccccc1	none (no result: D2 ag-1, D2 antag, D2 PAM-1)
O=C(CN1C(=O)NC2(CCCC2)C1=O)Nc1nc(-c2ccc(F)cc2)cs1	none | D3 ag inactive | D2 ag-3 inactive
Clc1ncc(CN2CCN(c3ccccc3)CC2)s1	D2 ag-1 74.7, D2 antag 83.7, D2 ag-2 47.5 | D3 ag inconclusive | D2 ag-3 5.01µM
CCOc1ccccc1N1CCN(Cc2c(C)n(C)n(-c3ccccc3)c2=O)CC1	D2 ag-1 30.7, D2 antag 84.6 | D3 ag inactive | D2 ag-3 inactive
CCN(Cc1ccccc1)C1CCN(Cc2ccc(SC)cc2)CC1	none (no result: D2 ag-1, D2 antag, D2 PAM-1)
COc1ccc(C)cc1NC(=O)Cn1c(=O)n(Cc2nc(C)no2)c(=O)c2ccccc21	none (no result: D2 antag, D2 ag-2, D2 PAM-2)
CNC(=S)N(CCc1c(C)[nH]c2ccc(OC)cc12)Cc1cccnc1	none | D3 ag inactive | D2 ag-3 inactive
CCOC(=O)C1(CC2CC2)CCN(Cc2cnc(N(C)C)s2)CC1	D2 ag-1 75, D2 antag 68 | D3 ag inactive | D2 ag-3 inactive
CC(=O)N1c2ccc(S(=O)(=O)NCC3CCC(C(=O)NCCC(C)C)CC3)cc2CC1C (centres undefined)	none (no result: D2 ag-1, D2 antag, D2 ag-2, D2 PAM-2)
Cc1cccc(-c2cnc(C(O)Cc3ccccc3)[nH]2)c1 (centres undefined)	none (no result: D2 ag-1, D2 antag, D2 PAM-1)
CCn1c(=O)c2cc(C(=O)NCCc3cc(OC)ccc3OC)sc2c2ccccc21	none (no result: D2 antag, D2 ag-2, D2 PAM-2)
Cc1ccc(NC(=O)CSc2nc3c(oc4ccccc43)c(=O)n2-c2ccc(F)cc2)c(C)c1	none (no result: D2 antag, D2 ag-2, D2 PAM-2)
CCO/C=C1\SC(=S)N(c2ccc(Cl)cc2)C1=O	none
Cc1ccc(-c2c(C(=O)N/N=C/c3ccoc3)nnn2-c2nonc2N)cc1	none | D3 ag inactive | D2 ag-3 inactive
O=S(=O)(Nc1ccc(-c2cn3ccccc3n2)cc1)c1ccccc1	D2 antag 40 | D3 ag inactive | D2 ag-3 inactive
CCC(=O)NNc1ncnc2c1cnn2C	D2 antag 48 | D3 ag inactive | D2 ag-3 inactive
Cc1[nH]c2ccccc2c1NC(=O)CN1CCN(C(=O)c2ccco2)CC1	D2 ag-1 87, D2 antag 61, D2 ag-2 54, D2 PAM-2 inconclusive | D3 ag inactive | D2 ag-3 inconclusive
COc1ccc(C2Nc3ccccc3NC3=C2C(=O)CC(C)(C)C3)cc1OC (centres undefined)	D2 antag 38 | D3 ag inactive | D2 ag-3 inactive
CCOc1ccc(C(=O)CCC(=O)NNC(=O)CCN2CCN(c3ccccc3)CC2)cc1	none (no result: D2 ag-1, D2 antag, D2 PAM-1)
CNC(=S)N/N=C/c1c2ccccc2c(Cl)c2ccccc12	none
CCOc1ccc(OCCNC2CCCC2)cc1	none
Cn1nc(-c2ccccn2)nc2c(=O)n(C)c(=O)nc1-2	none
COc1ccc(NC(=O)c2c(-c3ccc(C)cc3)nnc3ccccc23)c(OC)c1	none (no result: D2 antag, D2 ag-2, D2 PAM-2)
Cc1onc(-c2ccccc2)c1C(=O)NNC(=S)NC(=O)/C=C/c1ccccc1	D2 ag-1 31 | D3 ag inactive | D2 ag-3 inactive
O=C(CN1C(=O)C2C3C=CC(C3)C2C1=O)N1CC(=O)N(CCc2ccccc2)C(=O)C1 (centres undefined)	none
COc1ccc(Nc2nc(CC(C)=O)ns2)cc1	none
COc1ccccc1N(C)S(=O)(=O)c1ccc(C(=O)N(C)Cc2ccc(Cl)s2)cc1	none
CC(C)(C)OC(=O)N1CCN(C(=O)c2[nH]cnc2C(=O)NCc2ccccc2)CC1	none | D3 ag inactive | D2 ag-3 inactive
Cc1onc(-c2ccccc2)c1C(=O)NNC(=S)NC(=O)c1ccc(Br)cc1	D2 ag-1 46, D2 antag 36 | D3 ag inactive | D2 ag-3 inactive
CCC(=O)N1CCc2cc(S(=O)(=O)CCC(=O)N3CCN(c4cccc(C)c4)C(C)C3)ccc21 (centres undefined)	none (no result: D2 antag, D2 ag-2, D2 PAM-2)
CC(=O)Nc1ccc(Nc2nc3ccc(C)cc3n3nnnc23)cc1	none (no result: D2 antag, D2 ag-2, D2 PAM-2)
N#Cc1ccsc1NC(=O)CN1CCN(c2ccccc2)CC1	D2 ag-1 48 | D3 ag inactive | D2 ag-3 inactive
CCOc1ccc(N/C(N)=N/c2nc(C)cc(C)n2)cc1	none (no result: D2 ag-1, D2 antag, D2 PAM-1) | D3 ag inactive | D2 ag-3 inconclusive
CCOc1ccc(Br)cc1S(=O)(=O)NC1CC(C)(C)NC(C)(C)C1	none | D3 ag inactive | D2 ag-3 inactive
OCc1cnc(SCc2ccccc2)n1Cc1ccccc1	none
O=C(NCc1ccncc1)c1cccc(S(=O)(=O)Nc2ccc(F)cc2)c1	none | D3 ag inactive | D2 ag-3 inactive
O=C(CN1CCN(C(=O)c2ccco2)CC1)Nc1ccc(Cl)c(S(=O)(=O)N2CCOCC2)c1	D2 ag-1 45 | D3 ag inconclusive | D2 ag-3 inactive
CCOC(=O)CNC(=O)CSc1nnc(-c2ccco2)n1Cc1ccco1	none
CCCn1cc(S(=O)(=O)c2cccc(Cl)c2)c(=O)c2cc(F)c(N3CCCC3)cc21	none (no result: D2 antag, D2 ag-2, D2 PAM-2)
Cc1cccc2cc(CN(CC3CCCO3)C(=O)NC3CCCCC3)c(=O)[nH]c12 (centres undefined)	none
COc1ccc(CC2(CO)CCN(Cc3cc4ccccc4o3)CC2)cc1	D2 ag-2 62 (no result: D2 ag-1, D2 antag, D2 PAM-1) | D3 ag inconclusive | D2 ag-3 11µM
O=C1C=C(c2cccc(CO)c2)C[C@@H](c2ccc(Cl)cc2)C1	D2 antag 52.1 | D3 ag inactive | D2 ag-3 inactive
Cc1cc(NC(=O)CSc2nc(-c3ccco3)cc(C(F)(F)F)n2)n(-c2ccccc2)n1	none
CN1CCN(CCCC(=O)c2ccc(F)cc2)CC1	none
CC(=O)c1ccc2noc(-c3ccc(Cl)cc3)c2c1	D2 ag-2 inconclusive, D2 PAM-2 inconclusive
C[C@@H]1CCCCO[C@H](CN(C)C(=O)Nc2ccc3c(c2)OCO3)[C@H](C)CN([C@@H](C)CO)C(=O)c2cc(NS(=O)(=O)c3ccc(Cl)cc3)ccc2O1	none (no result: D2 ag-1, D2 antag, D2 PAM-1)
O=C(c1ccco1)N1CCN(Cc2cccc(F)c2)CC1	D2 ag-1 88, D2 antag 84, D2 ag-2 60 | D3 ag inconclusive | D2 ag-3 20µM
O=C(O)c1ccc(CSc2nc3ccccc3c(=O)n2-c2ccccc2)cc1	D2 ag-1 58, D2 antag 48 | D3 ag inactive | D2 ag-3 inactive

High-throughput results: PubChem, National Center for Advancing Translational Sciences (NCATS)
